Screens (PubChem BioAssay)
FLuc inh – Firefly luciferase inhibition profiling of diverse chemical library using quantitative high-throughput screening. Potency, µM (highest dose often 115 µM), most hits filed as inhibitors. Luciferin 4-monooxygenase (Photinus pyralis), P08659. purified P. pyralis luciferase, luminescence, biochemical. 76,000 compounds, 2.5% hits; note: nearly all actives have a fitted effect of over 65% in size
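Luminescence read by CCD imaging after purified firefly luciferase (10nM final) was added to substrate buffer holding 10uM D-luciferin and 10uM ATP, pH 7.5, pre-dosed with compound.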
NIH3T3 tox – Cytotoxic Profiling in NIH 3T3 Cell Line of Diverse Libraries Using Quantitative High-Throughput Screening; NIH 3T3 viability, CellTiter-Glo ATP luminescence, 48-72 h; Potency, µM (top dose mostly 96.7 µM), actives largely listed as inhibitors; 94,000 compounds, 4.3% hits; AID 1345082, 2018; note: nearly all actives have a fitted effect of over 55% in size
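Cells were seeded at 400 per well, treated with pin-transferred compound, and kept 48 or 72 hr at 37 °C before CellTiter-Glo addition and luminescence imaging of cellular ATP.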
HEK293 tox – Cytotoxic Profiling in HEK 293 Cell Line of Diverse Libraries Using Quantitative High-Throughput Screening | HEK 293 viability, ATP luminescence (CellTiter-Glo), 48-72 h | AID 1345083, 2018 | 94,000 compounds, 6.6% hits | Potency, µM (series often up to 115 µM), most hits filed as inhibitors; note: nearly all actives have a fitted effect of over 60% in size
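HEK 293 seeded at 250 cells/well receive compound via pintool. After 48 or 72 hr at 37 degree Celsius, 5% CO2 and 95% humidity, CellTiter-Glo is dispensed and luminescence read following 10 min at room temperature.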
hNpr1 antagonist – Natriuretic polypeptide receptor (hNpr1) antagonism - Primary qHTS. HEK293 hNpr1 GloSensor cGMP, ANP-stimulated luminescence. Potency, µM (highest dose often 46.3 µM), usual class: inhibitors. 76,000 compounds, 1.6% hits. AID 1347048, 2019; calls by dose curve; note: nearly all actives have a fitted effect of over 60% in size
Target sequence (P16066 whole entry, looked up): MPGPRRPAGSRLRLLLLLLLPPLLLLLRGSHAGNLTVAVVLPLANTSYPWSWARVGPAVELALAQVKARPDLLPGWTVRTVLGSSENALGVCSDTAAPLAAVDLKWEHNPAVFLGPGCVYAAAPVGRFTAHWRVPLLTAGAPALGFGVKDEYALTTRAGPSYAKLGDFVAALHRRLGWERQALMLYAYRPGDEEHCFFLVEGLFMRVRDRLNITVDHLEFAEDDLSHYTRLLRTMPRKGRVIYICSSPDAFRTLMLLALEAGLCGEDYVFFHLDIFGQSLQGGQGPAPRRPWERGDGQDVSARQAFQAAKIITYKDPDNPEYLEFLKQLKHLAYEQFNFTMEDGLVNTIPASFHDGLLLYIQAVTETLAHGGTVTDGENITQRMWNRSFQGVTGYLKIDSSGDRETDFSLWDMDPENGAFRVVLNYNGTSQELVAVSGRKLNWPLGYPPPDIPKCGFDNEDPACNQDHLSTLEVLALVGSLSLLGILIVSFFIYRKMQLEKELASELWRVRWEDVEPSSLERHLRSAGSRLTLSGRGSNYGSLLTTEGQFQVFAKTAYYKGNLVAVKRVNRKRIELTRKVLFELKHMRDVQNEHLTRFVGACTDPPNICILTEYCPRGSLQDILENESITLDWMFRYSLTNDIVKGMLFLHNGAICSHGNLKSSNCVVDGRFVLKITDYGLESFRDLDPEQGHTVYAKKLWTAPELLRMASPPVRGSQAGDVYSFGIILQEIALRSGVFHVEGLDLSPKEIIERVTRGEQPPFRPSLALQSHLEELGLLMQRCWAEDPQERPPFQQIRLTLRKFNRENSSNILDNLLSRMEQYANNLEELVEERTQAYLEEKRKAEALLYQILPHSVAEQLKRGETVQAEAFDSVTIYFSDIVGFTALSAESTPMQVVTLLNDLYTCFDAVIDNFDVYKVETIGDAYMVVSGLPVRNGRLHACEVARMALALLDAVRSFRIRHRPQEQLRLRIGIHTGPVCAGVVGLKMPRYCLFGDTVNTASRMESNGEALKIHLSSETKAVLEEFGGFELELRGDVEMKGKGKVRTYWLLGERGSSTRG
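HEK293 cells stably expressing human Npr1 and cGMP GloSensor pGS-40F, loaded 2 h with 2% GloSensor reagent, given compound 30 min at room temperature. Luminescence read before and 20 min after 0.1 nM hNppA.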
A number is an active result. Hits are enriched below; roughly 11% of the tested compounds scored in any of these assays. Unless noted, calls come from the whole dose curve; as a rule, active = well fitted curve in the direction sought with a large enough effect; inconclusive = small, poorly fitted or top-dose-only effect, or another doubt; inactive = no such curve, though single readings can be large; an effect the other way counts as inactive or inconclusive.

What do the screens show for `COc1ccccc1C(=O)N1CCCn2nc(C)c(-c3ccccc3Oc3ccccc3)c21`?
FLuc inh: inactive; NIH3T3 tox: inconclusive; HEK293 tox: 100µM; hNpr1 antagonist: inactive

What do the screens show for `O=c1c2nc(Nc3cccc(F)c3)ccc2ncn1Cc1ccccc1`?
FLuc inh: inconclusive; NIH3T3 tox: inconclusive; HEK293 tox: 79.4µM; hNpr1 antagonist: inactive

Results for O=C(NC1CCN(c2ccc3nnc(C4CC4)n3n2)C1)C1CC1 (centres undefined) ?
NIH3T3 tox: inactive; HEK293 tox: inactive

Results for CC(=O)N1CCCN(c2cc(Cl)nc3ccnn23)CC1 ?
FLuc inh: inactive; NIH3T3 tox: inactive; HEK293 tox: inactive; hNpr1 antagonist: inactive

How did COc1ccc([C@H]2C[C@@H](O)[C@@H](O)[C@@H]2NC(=O)Nc2ccc(C(F)(F)F)cc2)cc1 do in these assays?
FLuc inh: inactive; NIH3T3 tox: 25.1µM; HEK293 tox: inconclusive; hNpr1 antagonist: inconclusive

Results for CCn1cc(-c2cc3c(cn2)CN(CCc2ccccc2)CCN3)cn1 ?
FLuc inh: inactive; NIH3T3 tox: inconclusive; HEK293 tox: inconclusive; hNpr1 antagonist: inactive

What do the screens show for `COc1ccc(-n2c(=O)c(C(=O)NCCSC)nc3cccnc32)cc1`?
NIH3T3 tox: inactive; HEK293 tox: inactive

How did CN(Cc1cccc(C(F)(F)F)c1)S(=O)(=O)c1cccs1 do in these assays?
FLuc inh: inactive; NIH3T3 tox: inconclusive; HEK293 tox: 89µM; hNpr1 antagonist: inactive

Results for Clc1ccc(-c2cnc([C@@H]3COCCN3C3CCCCC3)[nH]2)s1 ?
FLuc inh: inactive; NIH3T3 tox: 79µM; HEK293 tox: 79µM; hNpr1 antagonist: inactive

Results for Cc1ccc(NC(=O)Nc2cccc(-c3ccc(N4CCOCC4)nn3)c2)cc1 ?
FLuc inh: 0.63µM; NIH3T3 tox: inactive; HEK293 tox: inconclusive; hNpr1 antagonist: inconclusive

What do the screens show for `COc1ccccc1-c1ccc(C(=O)N2CCC(N[S+](C)(=O)[O-])CC2)cc1`?
NIH3T3 tox: inactive; HEK293 tox: inactive

How did COc1ccc(OC)c(NC(=O)Cn2cccc2-c2nc(-c3ccc(F)cc3)no2)c1 do in these assays?
FLuc inh: inactive; NIH3T3 tox: inconclusive; HEK293 tox: inconclusive; hNpr1 antagonist: inactive

What do the screens show for `COc1ccccc1-c1nnc2ccc(C(=O)NCC(C)C)cn12`?
NIH3T3 tox: inactive; HEK293 tox: inactive

How did O=C(NC1CCN(Cc2cccc(-c3ccc(F)cc3F)c2)CC1)c1ccncc1 do in these assays?
NIH3T3 tox: inconclusive; HEK293 tox: 31.6µM

Results for COc1ccc(Nc2ccnc(N3CCN(C(=O)Nc4ccc(Cl)cc4)CC3)n2)cc1 ?
NIH3T3 tox: inactive; HEK293 tox: inconclusive

How did O=C1CC(c2ccccc2)N(Cc2cn[nH]c2-c2cccs2)CCCCCN1 (centres undefined) do in these assays?
FLuc inh: inactive; NIH3T3 tox: inconclusive; HEK293 tox: 79µM; hNpr1 antagonist: inactive

What do the screens show for `O=C1NC2(CCN(Cc3ccsc3)C2)COc2ccccc21` (centres undefined)?
FLuc inh: inactive; NIH3T3 tox: 39.8µM; HEK293 tox: inconclusive; hNpr1 antagonist: inactive

Results for CCCCCC(=O)N1CC(=O)N(Cc2c(OC)cccc2OC)CC(O)C1 (centres undefined) ?
NIH3T3 tox: inactive; HEK293 tox: inconclusive

How did CCCCn1c(=O)c(C(=O)NC2CCCC2)nc2cccnc21 do in these assays?
NIH3T3 tox: inactive; HEK293 tox: inconclusive

How did CC1=C[C@@H](CN(C)C)[C@H](C(C)C)C[C@H]1Cc1nc2ncc(Cl)cc2[nH]1 do in these assays?
FLuc inh: inactive; NIH3T3 tox: 71µM; HEK293 tox: 79µM; hNpr1 antagonist: inactive

Results for O=C(c1ccoc1)N1CCCn2cc(-c3ccccc3)nc21 ?
FLuc inh: inconclusive; NIH3T3 tox: inactive; HEK293 tox: inconclusive; hNpr1 antagonist: inactive

Results for COc1ccc(CN2CCc3nc(C(=O)NCc4cccc(F)c4)oc3CC2)cc1OC ?
FLuc inh: inactive; NIH3T3 tox: inconclusive; HEK293 tox: inconclusive; hNpr1 antagonist: inactive

Results for O=c1[nH]c(C2CCCN(Cc3ccccc3C(F)(F)F)C2)nn1-c1ccc(Cl)cc1 (centres undefined) ?
FLuc inh: inactive; NIH3T3 tox: inconclusive; HEK293 tox: inconclusive; hNpr1 antagonist: inactive

How did CN1CCCCCCN(C(=O)CC2CCCC2)[C@H]2CCC[C@H]2C1=O do in these assays?
FLuc inh: inactive; NIH3T3 tox: inactive; HEK293 tox: inactive; hNpr1 antagonist: inactive

How did CC(C)CNC(=O)CN1CCOc2c(O)cc(-c3cccc(Cl)c3)cc2C1 do in these assays?
FLuc inh: inactive; NIH3T3 tox: inconclusive; HEK293 tox: inconclusive; hNpr1 antagonist: inactive

Results for CCn1nccc1C(=O)N1CCC(c2noc(COc3ccc(F)cc3)n2)C1 (centres undefined) ?
FLuc inh: inactive; NIH3T3 tox: inconclusive; HEK293 tox: 45µM; hNpr1 antagonist: inactive

Results for COc1ccc(C2Cn3nnc(-c4noc(-c5ccc(Cl)cc5OC)n4)c3CO2)cc1 (centres undefined) ?
FLuc inh: inactive; NIH3T3 tox: inactive; HEK293 tox: inactive; hNpr1 antagonist: inactive

What do the screens show for `COC(=O)[C@@H]1C[C@H](NC(=O)CCCc2cccs2)CN1C`?
FLuc inh: inactive; NIH3T3 tox: inactive; HEK293 tox: inactive; hNpr1 antagonist: inactive

What do the screens show for `O=c1n(-c2ccc(Cl)cc2)nc2n1CCN(Cc1ccccc1)C2`?
NIH3T3 tox: 8.9µM; HEK293 tox: inconclusive

How did Cc1ccsc1CN1CC(N2CC(C(=O)N3CCCC3)CC2=O)C1 (centres undefined) do in these assays?
NIH3T3 tox: inactive; HEK293 tox: inactive

What do the screens show for `COc1ccc(F)cc1-c1ncc2c(n1)OCCN(c1cccc(C(F)(F)F)c1)C2=O`?
FLuc inh: inactive; NIH3T3 tox: 35µM; HEK293 tox: inconclusive; hNpr1 antagonist: inactive

What do the screens show for `Cc1nn(-c2ccccc2)c2c1C(C(C)C)N(C1CCN(C(=O)N(C)C)CC1)C2=O` (centres undefined)?
NIH3T3 tox: inconclusive; HEK293 tox: 45µM

How did CSc1ccc(NC(=O)Nc2cccc(-c3ccc(N4CCOCC4)nn3)c2)cc1 do in these assays?
FLuc inh: 0.56µM; NIH3T3 tox: inconclusive; HEK293 tox: inconclusive; hNpr1 antagonist: 11µM

What do the screens show for `COCCN1Cc2nc(Nc3ccccc3F)ccc2OCC1=O`?
FLuc inh: inactive; NIH3T3 tox: inactive; HEK293 tox: inconclusive; hNpr1 antagonist: inactive

Results for C[C@@H]1C(=O)O[C@H]2[C@H]1CC[C@@]1(C)Cc3sc(NC(=O)NC4CCCCC4)nc3[C@@H](C)[C@H]21 ?
FLuc inh: inconclusive; NIH3T3 tox: inactive; HEK293 tox: inconclusive; hNpr1 antagonist: inactive

What do the screens show for `Cc1ccc(C(=O)N2CCC(N3CCCC(C(=O)N4CCCC4)C3)CC2)s1` (centres undefined)?
FLuc inh: inactive; NIH3T3 tox: inactive; HEK293 tox: inactive; hNpr1 antagonist: inactive
